Hits are enriched below; roughly 17% of the tested compounds scored in any of these assays.
HT1080 IDH1KD tx = kills HT-1080 cells with IDH1 knockdown; 360,000 compounds, 2% hits; AID 686971; HT-1080 IDH1 knockdown viability, ATP luminescence, 48 h; Potency, µM (highest dose often 46.1 µM), for the others: at the top dose activity, negative = toxicity, usual class: cytotoxic;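 note: 0% = DMSO wells and -100% = cell-free medium wells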
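Knockdown cells (IDH1KD HT-1080) received compounds 2 h after plating at 750 cells/well and were kept 48 h at 37 °C in 5% FBS RPMI. A CellTiter-Glo luminescence read gave % activity for curve fitting.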
TDP1 cell CPT = DT40-hTDP1 cell growth loss with CPT; chicken DT40 Tdp1-/-;hTDP1 cells + 20 nM CPT, ATP luminescence, 48 h; Potency, µM (doses to about 46.2 µM), for the others: at the top dose activity change, negative = growth inhibition, most hits filed as inhibitors; AID 686979; 420,000 compounds, 12% hits; note: % is set by controls: 0 for no effect and ±100 for the full control effect; nearly all actives have a fitted effect of over 55% in size
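Chicken DT40 Tdp1-/- cells complemented with human TDP1, 400 cells/well, exposed to compounds plus 20 nM camptothecin for at least 48 h at 37 C; viability read as ATP content by CellTiter-Glo luminescence.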
TGFb SMAD3 inh = blocks TGF-b signaling | AID 588855 | 410,000 compounds, 1.2% hits | HepG2 CAGA-GFP TGF-b/SMAD3 reporter, GFP fluorescence, 18 h; TGF-beta stimulated, 500 pg/mL final | Potency, µM (highest dose often 46.1 µM), inactives show at the highest dose activity, negative = inhibition, most hits filed as inhibitors; note: % is set by controls: 0 for no effect and ±100 for the full control effect; nearly all actives have a fitted effect of over 65% in size
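Read-out: total well GFP (ex488/em500-530) summed from mean per-cell fluorescence. Cells: HEPG2 CAGA-GFP, 1% FBS DMEM, 18 h at 37 degrees C with 500 pg/mL final TGF-beta. Unstimulated wells served as the full-inhibition control; stimulated DMSO wells = 0%.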
HepG2 tox = counter-screen for TGF-b inhibitors: cytotoxicity in HepG2 cells; HepG2 CAGA-GFP viability, ATP luminescence, 18 h; Potency, µM (series often up to 46.1 µM), inactives show at the top dose activity change, negative = cytotoxicity, actives largely listed as cytotoxic; 410,000 compounds, 0.76% hits
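HepG2 CAGA-GFP cells (1000/well, DMEM with 1% FBS) received compound, then TGF-beta at 500 pg/mL final, and were incubated 18 hours at 37 degrees C. Viability was read by CellTiter-Glo luminescence. Media-only wells were set as complete cell-killing and DMSO as no toxicity.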
HT1080-NT tox = kills 2HG-producing HT-1080-NT fibrosarcoma cells; HT-1080-NT fibrosarcoma viability, CellTiter-Glo ATP luminescence, 48 h; Potency, µM (top dose mostly 46.1 µM), without a hit: at the top dose activity, negative = less viability, actives largely listed as cytotoxic; 360,000 compounds, 1.6% hits; AID 686970;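 note: NT is the 2HG producing partner of a matched IDH1 knockdown line; 0% = DMSO-treated cells and -100% = media-only wells without cells; nearly all actives have a fitted effect of over 55% in size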
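750 cells/well, RPMI + 5% FBS; 2 h settle, compound pin-transfer, 48 h at 37 degrees C. CellTiter-Glo 10 min RT, luminescence. Normalized to DMSO and media-only wells.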
TDP1 cell noCPT = qHTS for Inhibitors of human tyrosyl-DNA phosphodiesterase 1 (TDP1): qHTS in cells in absence of CPT. Potency, µM (series often up to 46.2 µM), without a hit: top-dose activity change, negative = growth inhibition, most hits filed as inhibitors. DT40 Tdp1-/- hTDP1 cells, no CPT, ATP luminescence, 48 h. 420,000 compounds, 15% hits; note: % is set by controls: 0 for no effect and ±100 for the full control effect; nearly all actives have a fitted effect of over 55% in size
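Readout: luminescence from CellTiter-Glo after 30 min in the dark at RT. Cells: DT40 Tdp1-/- with stable hTDP1, 400/well. Exposure: compounds alone, ≥48 hr, 37 °C.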
Numbers without * were called inactive; ? = inconclusive; / = no result given; ! = not confirmed by another sample; [ ] = another dose, or the depositor's remark. Calls come from the whole dose curve; as a rule, active = well fitted curve in the direction sought with a large enough effect; inconclusive = small, poorly fitted or top-dose-only effect, or another doubt; inactive = no such curve, though single readings can be large; an effect the other way counts as inactive or inconclusive. Potency is the fitted concentration of half-maximal effect.

SMILES	HT1080 IDH1KD tx	TDP1 cell CPT	TGFb SMAD3 inh	HepG2 tox	HT1080-NT tox	TDP1 cell noCPT
Cn1cnnc1SC1c2cccc3cccc(c23)C1NS(=O)(=O)c1ccccc1 (stereo not drawn)	-2.2%	4.9%	-20.8%	4.1%	-4.8%	-4.1%
NCC1O[C@@H](OC2C(N)C[C@H](N)[C@@H](O[C@H]3OC(CO)C(O)C(N)C3O)C2O)C(O)C(O)C1O (stereo partly drawn)	/	18.0%	/	/	/	-2.6%
Cn1c(O)c(N=NC(=O)c2ccccc2O)c2ccccc21	?	13µM*	-1.4%	-8.3%	-8.2%	16.4µM*
COCCNc1nc(NCc2ccc(NC(C)=O)cc2)c2sc(-c3ccccc3)cc2n1	?	3.26µM*	?	-105.1%	9.2µM*	4.11µM*
COC(=O)c1cc(S(=O)(=O)N2CCN(c3ccc(OC)cc3)CC2)cn1C	-6.2%	-24.0%	-4.8%	-8.9%	0.0%	-10.3%
CC(=O)NCCNc1ccnc(-c2ccccc2C(F)(F)F)n1	/	-4.3%	/	/	/	19.4%
COc1ccc(CNC(=O)C2CC(C)=C(C)CC2C(=O)O)cc1 (stereo not drawn)	8.0%	9.2µM*	-6.5%	3.8%	2.8%	9.2µM*
CC1CN(C(=S)Nc2cccc(Cl)c2)CC(C)O1 (stereo not drawn)	1.2%	-10.7%	-13.9%	-34.6%	-4.3%	4.0%
Cc1cccc(Cn2cc(/C=C/[N+](=O)[O-])c3ccccc32)c1	23.1µM*	23.1µM*	7.94µM*	-61.3%	?	?
O=C1CSC(c2cccnc2)N1c1cccc(Cl)c1 (stereo not drawn)	0.4%	0.5%	3.7%	0.2%	2.8%	-13.3%
CN(C)c1ccc(-c2nccc(NCc3ccccc3)n2)cc1	/	?	/	/	/	16.4µM*
COc1ccc(-c2nc(-c3ccccc3)c(-c3cccs3)[nH]2)cc1OC	11.7%[9.24 µM]	18.4µM*	?	0.2%	?	14.6µM*
COc1cc(NC(=O)CN2C(=O)C(c3ccccc3)=NC2(C)C)cc(OC)c1	-0.2%	2.9%	-2.3%	-4.1%	-2.7%	2.2%
CSc1ccc(C2c3c(oc4cc(C)cc(C)c4c3=O)C(=O)N2CCO)cc1 (stereo not drawn)	/	?	-4.0%	-1.2%	/	23.1µM*
Cc1cccc(NS(=O)(=O)c2ccc3[nH]c4c(c3c2)CCCCCC4)c1	/	18.4µM*	10µM*	20µM*	/	?
Cc1ccc(CN2CCC(C)(Oc3cccc(Cl)c3)C2)cc1 (stereo not drawn)	14.3%	29.1µM*	-9.4%	-11.4%	11.3%	?
COc1ccc(Cl)cc1N(C)C(=O)CCc1nc(-c2ccc(C)cc2)no1	1.0%[9.24 µM]	18.4µM*	-19.7%	-1.6%	-20.2%	23.1µM*
CSCCC(=O)Nc1nc(-c2ccccn2)cs1	-5.1%	16.4µM*	?	-32.0%	-15.5%	?
CN1CCN(C2CN(Cc3cn(Cc4ccc(F)cc4)nn3)S(=O)(=O)C2)CC1 (stereo not drawn)	9.9%	2.3%	/	/	20.0%	-16.7%
CCOc1ccc(C(=O)c2cn(CC(=O)Nc3cc(OC)ccc3OC)c3cc(OC)c(OC)cc3c2=O)cc1	/	23.1µM*	-7.1%	-0.6%	/	16.4µM*
COc1ccc(Cl)cc1-c1cc(C(=O)NCc2cccc(Cl)c2)[nH]n1	?	?	?	-24.5%	?	?
CC(C)CCNC(=O)C1CCN(S(=O)(=O)c2cccc3nsnc23)CC1	/	-16.8%	1.5%	2.4%	/	-9.2%
CCCS(=O)(=O)NC(=O)C1(C)CCN(C(=O)Cc2cccc(OC)c2)C1 (stereo not drawn)	25.3%	3.1%	-7.2%	1.4%	6.2%	-3.1%
O=C(NCCCN1CCN(c2ccccc2F)CC1)c1ccc2nc(Cc3ccccc3)oc2c1	/	?	?	-42.6%	/	25.9µM*
Cc1ccc(C)c(-n2nnnc2Sc2nnnn2-c2ccccc2)c1	16.4µM*	?	?	-35.3%	?	13µM*
SMILES	HT1080 IDH1KD tx	TDP1 cell CPT	TGFb SMAD3 inh	HepG2 tox	HT1080-NT tox	TDP1 cell noCPT
O=C(NC1CCCCC1)N1CCN(c2ccccc2)CC1	12.9%	-4.5%	11.4%	6.6%	21.0%	-16.2%
CCOC(=O)c1c(C)nc2c(c1C)/C(=N/O)CC(C)(C)C2	-28.5%	?	-18.0%	-30.4%	?	23.1µM*
CC(C)CCn1c(=O)c(C(=O)N/N=C/c2cccc(F)c2)c(O)c2ccccc21	11.2%	1.3µM*	-27.8%	3.4%	13.5%	0.651µM*
Cc1nc(N2CCN(C(=O)c3ccco3)CC2)c2c3c(sc2n1)CCCC3	?	?	?	-20.4%	?	14.6µM*
COc1ccccc1OC(C)C(=O)Nc1nc(-c2ccc(S(=O)(=O)N3CCOCC3)cc2)cs1 (stereo not drawn)	-2.3%	?	2.4%	1.9%	2.1%	?
Cc1ccc(S(=O)(=O)CCC(=O)OC2CC(C)OC2=O)cc1 (stereo not drawn)	0.0%	20.3%	12.8%	-27.9%	-0.4%	-15.3%
CCCN1Cc2cccc(C(=O)Nc3ccc(C(C)=O)cc3)c2C1=O	/	-5.0%	22.6%	0.4%	/	-6.8%
O=C(N/N=C/c1cccnc1)c1cc(-c2ccccc2)nc2ccccc12	-22.8%	?	0.0%	-51.7%	?	?
Cn1c(SCC(=O)Nc2ccc3c(c2)OCCO3)nnc1-c1ccncc1	1.6%	-3.1%	15.6%	2.8%	4.3%	-19.8%
COc1cc(CNc2nc3ccccc3s2)cc(OC)c1OC	-1.5%	-0.2%	-6.2%	-19.4%	-5.7%	23.1µM*
COc1ccc(S(=O)(=O)NCCc2csc3nc(-c4ccc(OC)c(OC)c4)nn23)cc1C	/	?	0.0%	-4.3%	/	16.4µM*
NC(=O)c1sc2nc3c(c(-c4ccco4)c2c1N)CCCC3	4.8%	?	?	-20.6%	7.6%	16.4µM*
